Sa RN4220 lethal: growth inhibition of S. aureus RN4220, primary screen, OD600; 330,000 compounds, 0.33% hits; AID 1259311, 2017; inhibition, % (no concentration beside the values); 16 h; in the data active = inhibition above about 85%
Vc quorum ag: inducers of Vibrio cholerae quorum light production without autoinducers, primary screen, BH1578 luxS cqsA deficient, single point. activation, % at 18.7 µM. V. cholerae BH1578 lux reporter, luminescence, 6 h. 350,000 compounds, 0.16% hits; in the data active = activation mostly above about 9.7%, no sharp cut-off; inconclusive = no clear call, values can overlap the other calls; inactive = mostly below about 3.7%
PfHsp40 rescue: rescue of yeast from PfHsp40 toxicity, primary screen, S. cerevisiae, ATP luminescence; S. cerevisiae expressing PfHsp40, growth rescue; growth rescue, % at 12.5 µM; 340,000 compounds, 0.68% hits; AID 504582, 2011; in the data active = growth rescue above about 28%, passing the limit was not always enough; inconclusive = no clear call, values can overlap the other calls;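 note: yeast W303a lacking pdr1 and pdr3 grown in galactose medium; growth measured after three days at 30 °C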
Mtb betalactam: beta-lactam sensitization of Mtb H37Rv, H37Rv; M. tuberculosis H37Rv growth with meropenem, percent inhibition; AID 434955, 2010; 330,000 compounds, 0.27% hits; inhibition, % at 25 µM; call rule not given here;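 note: growth measured after seven days incubation then overnight dye step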
Sa ugtP lethal: growth inhibition of ugtP-null S. aureus, primary screen, RN4220 ugtP deletion, OD600; 330,000 compounds, 0.54% hits; 16 h; growth inhibition, % (test concentration not listed); AID 1259309, 2017; in the data active = growth inhibition above about 68%
Each line names hits and unclear results; the compound was inactive in the other large screens. The list is not random: actives were taken first. Their share in the collection is about 1.2%.

CC(=O)N1CCN(c2ccc(NC(=O)c3ccc4c(c3)OCO4)cc2)CC1	PfHsp40 rescue 106
CC(C)N(Cc1nc(-c2ccc(Cl)cc2)no1)C(=O)C12CC3CC(CC(C3)C1)C2	none
C=CCN1C(Cc2ccccc2)COCCS1(=O)=O (stereo unspecified)	none (no result: Vc quorum ag, PfHsp40 rescue, Mtb betalactam)
CC1C=C[C@](Cc2ccccc2)(C(=O)NCC2CC2)N1C(=O)c1ccccc1 (stereo partly specified)	none (no result: Vc quorum ag, PfHsp40 rescue, Mtb betalactam)
C=CCC(CC(=O)NC(CO)Cc1ccccc1)C(=O)NC(C)COC(=O)C(CC=C)CC(=O)OC(C)(C)C (stereo unspecified)	none (no result: Vc quorum ag, PfHsp40 rescue, Mtb betalactam)
Cc1ccccc1OCC(O)Cn1c2ccccc2c2ccccc21 (stereo unspecified)	PfHsp40 rescue 111
CC(C)CCn1c2ccccc2c2cc(CC(N)=O)ccc21	Sa ugtP lethal 83
Cc1nc2ccccn2c1C(O)=C1C(=O)C(=O)N(CCN2CCOCC2)C1c1cccnc1 (stereo unspecified)	none (no result: Vc quorum ag, PfHsp40 rescue, Mtb betalactam)
Cc1ccc(NC(=O)c2ccc(Cl)c(NC(=O)c3cccs3)c2)cc1	PfHsp40 rescue 35
CCCCC(=O)NC(c1cccc([N+](=O)[O-])c1)c1ccc2cccnc2c1O (stereo unspecified)	PfHsp40 rescue 105 (no result: Mtb betalactam)
COc1ccc(C(c2c(O)ccc3ccccc23)N2CCOCC2)c(OC)c1 (stereo unspecified)	PfHsp40 rescue 410 (no result: Sa RN4220 lethal, Vc quorum ag, Sa ugtP lethal)
COc1ccc(CC(=O)Nc2ccc(OC)nc2)cc1	none
COc1cc(NS(=O)(=O)c2ccc(C)cc2)c2ncccc2c1	PfHsp40 rescue 542
Cc1ccc(-c2nnc(COC(=O)c3ccco3)o2)cc1	none
Cc1ccc(C(=O)CSc2nc(N)cc(=O)[nH]2)cc1	none
O=C1C=C(NC(=O)Nc2ccc(Cl)c(Cl)c2)CCC1	Sa RN4220 lethal 100, Sa ugtP lethal 100
O=C(NCc1ccccn1)C(=O)NCC1OCCCN1S(=O)(=O)c1ccc(F)cc1 (stereo unspecified)	none
Cc1ccc(C)c(Sc2ccc(NC(=O)CCN3C(=O)NC4(CCCC4)C3=O)cc2)c1	PfHsp40 rescue 31
Cc1cccc2sc(NNC(=O)c3ccc(S(=O)(=O)N4CCCC(C)C4)cc3)nc12 (stereo unspecified)	PfHsp40 rescue 356
Cc1ccc(Cn2ccc(=O)c(OCc3ccccc3)c2C)cc1	none (no result: Vc quorum ag)
CC(=NNS(=O)(=O)c1ccc(Cl)cc1)c1cccc(O)c1	none (no result: Vc quorum ag, PfHsp40 rescue, Mtb betalactam)
COc1ccccc1NC(=O)COC(=O)C1CCCC1	none
CN(C)C=C(C(=O)c1ccccc1)n1cncn1	none (no result: Vc quorum ag, PfHsp40 rescue, Mtb betalactam)
CCCCCC[N+](C)(C)CC/C=C1/c2ccccc2Sc2ccc(Cl)cc21	Sa RN4220 lethal 100, Sa ugtP lethal 99
COc1cc2c(cc1NC(=O)CCC(=O)O)oc1ccccc12	none
N#CC(C#N)=Cc1ccc(O)c(O)c1	none
Cc1nnc(SCC2=C(C(=O)O)N3C(=O)C(NC(=O)Cn4nc(C(F)F)c(Cl)c4C)C3SC2)s1 (stereo unspecified)	Sa RN4220 lethal 100, Sa ugtP lethal 100
CCCCCC(=O)Nc1cccc(C2=NOC3(C2)CC(C(N)=O)N(C(=O)c2cc([N+](=O)[O-])cc([N+](=O)[O-])c2)C3)c1 (stereo unspecified)	none (no result: Vc quorum ag, PfHsp40 rescue, Mtb betalactam)
Cc1nc(Nc2ccc(Cl)c(Cl)c2)sc1C(=O)Nc1ccccc1	Sa RN4220 lethal 93, PfHsp40 rescue 103, Sa ugtP lethal 99
CCN(CC(=O)Nc1cc(Cl)ccc1C)c1ncnc2sc(C)c(C)c12	PfHsp40 rescue 33
O=C(NCC1CCCO1)c1ccccc1-c1nc(-c2ccc(Cl)cc2)no1 (stereo unspecified)	none
C#CCOCCOCCOCCNc1nc(N2CCN(C(=O)C(CCC(=O)O)n3cc(C(N)CO)nn3)CC2)nc(N2CCN(C(=O)C(Cc3ccc(O)cc3)n3cc(C(N)CC(C)C)nn3)CC2)n1 (stereo unspecified)	none (no result: Vc quorum ag, PfHsp40 rescue, Mtb betalactam)
O=C(NC(=S)N(CCc1ccccc1)CCc1ccccc1)c1ccco1	PfHsp40 rescue 187
O=C(Nn1c(COc2ccccc2)nc2ccccc2c1=O)C(Cl)(Cl)Cl	Sa RN4220 lethal 100, Sa ugtP lethal 100
COc1ccc(C2CC(=O)C=C(c3c(OC)cccc3OC)C2)cc1 (stereo unspecified)	none (no result: Vc quorum ag, PfHsp40 rescue, Mtb betalactam)
CC(=NNc1ccc([N+](=O)[O-])cn1)c1ccccc1	none (no result: Mtb betalactam)
CC(C)NC(=O)c1ccccc1NC(=O)C(C)Oc1ccccc1 (stereo unspecified)	PfHsp40 rescue 72
CCOc1cc(S(=O)(=O)NC2CCCCCC2)ccc1F	PfHsp40 rescue 48
COc1cc2c(cc1NC(=O)Nc1ccccc1)oc1ccccc12	PfHsp40 rescue inconclusive, Sa ugtP lethal 84.2
Cc1cc(C)nc(NC(=O)CSc2nc3cc(Cl)ccc3s2)n1	PfHsp40 rescue 66
CNC(=O)c1cc2c(cn1)[nH]c1ccccc12	PfHsp40 rescue 60
O=C1c2ccccc2NC(c2ccc(-c3cccs3)o2)N1O (stereo unspecified)	PfHsp40 rescue 58
CCc1nn(C(C)C(=O)N2CCN(c3ccc(OC)cc3)CC2)c(=O)c2cc3occc3n12 (stereo unspecified)	PfHsp40 rescue 112
Cc1nc2ccc(NC(=O)c3ccc(Cl)c(NC(=O)c4cccs4)c3)cc2s1	none
Clc1ccc(C(Cn2ccnc2)OCc2c(Cl)cccc2Cl)c(Cl)c1 (stereo unspecified)	PfHsp40 rescue 103, Sa ugtP lethal 94
CC(CC(=O)Nc1ccc(F)cc1)=NNC(=O)COc1ccccc1	none (no result: Vc quorum ag, PfHsp40 rescue, Mtb betalactam)
CCOC1OC(C(=O)NCc2ccccc2)=CC(c2ccccc2)C1CCCO (stereo unspecified)	none (no result: Vc quorum ag, PfHsp40 rescue, Mtb betalactam)
CCn1c(O)c(/C=C/C=C/C=Nc2ccccc2)sc1=S	none
Cc1ccc(S(=O)(=O)N2CCOCC2)cc1NC(=O)C(c1ccc(Cl)cc1)C(C)C (stereo unspecified)	Sa RN4220 lethal 89.3, Sa ugtP lethal 90.8 (no result: PfHsp40 rescue)
COc1ccc(CNC(=O)/C=C/c2ccc(OCCCF)cc2)cc1	none
O=Nc1c(-c2c(O)[nH]c3cc(Br)ccc23)[nH]c2ccccc12	Sa RN4220 lethal 100, Sa ugtP lethal 100
COc1ccc(C2CC(=O)C=C(C=Cc3ccc(C(F)(F)F)cc3)C2)cc1 (stereo unspecified)	none (no result: Vc quorum ag, PfHsp40 rescue, Mtb betalactam)
N=c1oc2ccccc2cc1-c1nc(-c2ccc(Cl)cc2)cs1	PfHsp40 rescue 86
Cc1ccc(C(c2cc(Cl)c3cccnc3c2O)N2CCN(C)CC2)cc1 (stereo unspecified)	PfHsp40 rescue 61 (no result: Sa RN4220 lethal, Sa ugtP lethal)
O=C(Nc1ccc(C2=NCCN2)cc1)c1ccc(C(=O)Nc2ccc(C3=NCCN3)cc2)c(Cl)c1	PfHsp40 rescue 234 (no result: Sa RN4220 lethal, Sa ugtP lethal)
COC(=O)C1=C(c2ccc(OC(F)(F)F)cc2)C[C@@H]2CC[C@H]1N2C(=O)N1CCC(C)CC1	PfHsp40 rescue 41.0 (no result: Sa RN4220 lethal, Sa ugtP lethal)
O=C(CSc1cccc2cccnc12)NN=Cc1cccnc1	none (no result: Vc quorum ag, PfHsp40 rescue, Mtb betalactam)
Nc1ccccc1C(=O)NNC1=C(C(=O)C(F)(F)F)CCC1	none
CC(=O)c1c(N2CCOCC2)nc2ccc(Br)cc2c1-c1ccccc1	Sa ugtP lethal 85
COCc1nnc(NC(=O)c2ccccc2Oc2ccccc2)s1	none
COC(=O)CC=CC(C)C(C=NOC(C)c1cn(C(CO)Cc2ccccc2)nn1)NS(=O)(=O)c1ccc(C)cc1 (stereo unspecified)	none (no result: Vc quorum ag, PfHsp40 rescue, Mtb betalactam)
COc1cc(NS(C)(=O)=O)ccc1Nc1c2ccccc2nc2ccccc12	Sa ugtP lethal 99.7
CC(C(=O)N1CCCCCC1)N(c1ccc(Cl)cc1)S(C)(=O)=O (stereo unspecified)	none
Cc1ccc(Nc2c(-c3ccccn3)nc3cc(C)ccn23)cc1	Sa RN4220 lethal 100, Sa ugtP lethal 100

Screening data (PubChem)
